Data as given in PubChem BioAssay.
A number with no mark means an inactive call. The source made the active and inactive calls.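 Rule for the calls: active = normalized viability below 100% at a tested concentration; inactive = the rest.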

Experiment: drug combination growth inhibition, ovarian cancer – cell-based, oncology-focused library, rucaparib conditional, profiling panel (AID 1508598)
Details: patient-derived ovarian cancer cells, CellTiter-Glo viability, 144 h; at 0.313 µM; OCI-C5x cells; without rucaparib; active compounds read low

SMILES | viability
N#CCNC(=O)c1ccc(-c2ccnc(Nc3ccc(N4CCOCC4)cc3)n2)cc1 | 105%
Nc1nc(Nc2ccc(S(N)(=O)=O)cc2)nn1C(=O)c1c(F)cccc1F | 86.1% (active)
O=C(Nc1ccccc1-c1cn2c(CN3CCNCC3)csc2n1)c1cnc2ccccc2n1 | 108%
COc1ccc(-c2ccc3c(N4CCOCC4)nc(N4C[C@@H](C)O[C@@H](C)C4)nc3n2)cc1CO | 127%
CC1(C)CNc2cc(NC(=O)c3cccnc3NCc3ccncc3)ccc21 | 126%
COc1cc2nccc(Oc3ccc(NC(=O)Nc4cc(C)on4)c(Cl)c3)c2cc1OC | 109%
N#Cc1c(NC(=O)c2cccc3ccccc23)sc2c1CCCC2 | 110%
COc1ccc(-c2ccc3c(N4CCOC[C@@H]4C)nc(N4CCOC[C@@H]4C)nc3n2)cc1CO | 48.1% (active)
Cc1cnc(NC(=O)Nc2cc(Br)c(C)cc2OC[C@@H]2CNCCO2)cn1 | 98% (active)
COC(=O)c1ccc2c(C(=Nc3ccc(N(C)C(=O)CN4CCN(C)CC4)cc3)c3ccccc3)c(O)[nH]c2c1 | 118%
Cc1ccc(F)c(NC(=O)Nc2ccc(-c3cccc4[nH]nc(N)c34)cc2)c1 | 107%

Same assay, conditions: patient-derived ovarian cancer cells, CellTiter-Glo viability, 144 h; at 0.313 µM; OCI-P5x cells; with rucaparib 20 µM; active compounds read low; 100% = cells with rucaparib alone

SMILES | viability
N#CCNC(=O)c1ccc(-c2ccnc(Nc3ccc(N4CCOCC4)cc3)n2)cc1 | 90.7% (active)
Nc1nc(Nc2ccc(S(N)(=O)=O)cc2)nn1C(=O)c1c(F)cccc1F | 90.8% (active)
O=C(Nc1ccccc1-c1cn2c(CN3CCNCC3)csc2n1)c1cnc2ccccc2n1 | 113%
COc1ccc(-c2ccc3c(N4CCOCC4)nc(N4C[C@@H](C)O[C@@H](C)C4)nc3n2)cc1CO | 95.5% (active)
CC1(C)CNc2cc(NC(=O)c3cccnc3NCc3ccncc3)ccc21 | 142%
COc1cc2nccc(Oc3ccc(NC(=O)Nc4cc(C)on4)c(Cl)c3)c2cc1OC | 88.2% (active)
N#Cc1c(NC(=O)c2cccc3ccccc23)sc2c1CCCC2 | 105%
COc1ccc(-c2ccc3c(N4CCOC[C@@H]4C)nc(N4CCOC[C@@H]4C)nc3n2)cc1CO | 34.3% (active)
Cc1cnc(NC(=O)Nc2cc(Br)c(C)cc2OC[C@@H]2CNCCO2)cn1 | 73.6% (active)
COC(=O)c1ccc2c(C(=Nc3ccc(N(C)C(=O)CN4CCN(C)CC4)cc3)c3ccccc3)c(O)[nH]c2c1 | 87% (active)
Cc1ccc(F)c(NC(=O)Nc2ccc(-c3cccc4[nH]nc(N)c34)cc2)c1 | 91.5% (active)

Same assay, conditions: patient-derived ovarian cancer cells, CellTiter-Glo viability, 144 h; at 0.313 µM; OCI-P5x cells; without rucaparib; active compounds read low

SMILES | viability
N#CCNC(=O)c1ccc(-c2ccnc(Nc3ccc(N4CCOCC4)cc3)n2)cc1 | 66.2% (active)
Nc1nc(Nc2ccc(S(N)(=O)=O)cc2)nn1C(=O)c1c(F)cccc1F | 87.7% (active)
O=C(Nc1ccccc1-c1cn2c(CN3CCNCC3)csc2n1)c1cnc2ccccc2n1 | 107%
COc1ccc(-c2ccc3c(N4CCOCC4)nc(N4C[C@@H](C)O[C@@H](C)C4)nc3n2)cc1CO | 106%
CC1(C)CNc2cc(NC(=O)c3cccnc3NCc3ccncc3)ccc21 | 107%
COc1cc2nccc(Oc3ccc(NC(=O)Nc4cc(C)on4)c(Cl)c3)c2cc1OC | 91.5% (active)
N#Cc1c(NC(=O)c2cccc3ccccc23)sc2c1CCCC2 | 100%
COc1ccc(-c2ccc3c(N4CCOC[C@@H]4C)nc(N4CCOC[C@@H]4C)nc3n2)cc1CO | 17% (active)
Cc1cnc(NC(=O)Nc2cc(Br)c(C)cc2OC[C@@H]2CNCCO2)cn1 | 94.9% (active)
COC(=O)c1ccc2c(C(=Nc3ccc(N(C)C(=O)CN4CCN(C)CC4)cc3)c3ccccc3)c(O)[nH]c2c1 | 97.6% (active)
Cc1ccc(F)c(NC(=O)Nc2ccc(-c3cccc4[nH]nc(N)c34)cc2)c1 | 90.2% (active)

Same assay, conditions: patient-derived ovarian cancer cells, CellTiter-Glo viability, 144 h; at 1.25 µM; OCI-C5x cells; with rucaparib 10 µM; active compounds read low; 100% = cells with rucaparib alone

SMILES | viability
N#CCNC(=O)c1ccc(-c2ccnc(Nc3ccc(N4CCOCC4)cc3)n2)cc1 | 120%
Nc1nc(Nc2ccc(S(N)(=O)=O)cc2)nn1C(=O)c1c(F)cccc1F | 82.9% (active)
O=C(Nc1ccccc1-c1cn2c(CN3CCNCC3)csc2n1)c1cnc2ccccc2n1 | 131%
COc1ccc(-c2ccc3c(N4CCOCC4)nc(N4C[C@@H](C)O[C@@H](C)C4)nc3n2)cc1CO | 120%
CC1(C)CNc2cc(NC(=O)c3cccnc3NCc3ccncc3)ccc21 | 135%
COc1cc2nccc(Oc3ccc(NC(=O)Nc4cc(C)on4)c(Cl)c3)c2cc1OC | 138%
N#Cc1c(NC(=O)c2cccc3ccccc23)sc2c1CCCC2 | 72.9% (active)
COc1ccc(-c2ccc3c(N4CCOC[C@@H]4C)nc(N4CCOC[C@@H]4C)nc3n2)cc1CO | 54.1% (active)
Cc1cnc(NC(=O)Nc2cc(Br)c(C)cc2OC[C@@H]2CNCCO2)cn1 | 60.4% (active)
COC(=O)c1ccc2c(C(=Nc3ccc(N(C)C(=O)CN4CCN(C)CC4)cc3)c3ccccc3)c(O)[nH]c2c1 | 124%
Cc1ccc(F)c(NC(=O)Nc2ccc(-c3cccc4[nH]nc(N)c34)cc2)c1 | 112%
